# According to ChEMBL document CHEMBL5606458, “ASAP - ZIKV NS2B-NS3 protease fluorescence single point” (2024):
# Hit rate of the full screen: of about 2,700 compounds, about 160 (5.9%) showed an effect of 50% or more. The sample as a whole holds a higher share of strong results than the screen did.
# Target: Nonstructural protein 3 (Zika virus) (UniProt A0A024AXB9)
# Sequence (A0A024AXB9 as listed by the source): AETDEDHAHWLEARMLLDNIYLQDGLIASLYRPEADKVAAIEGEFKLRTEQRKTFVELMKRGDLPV
structure (smiles),measurement,setting,value
OC1(c2ccccc2)CCN(Cc2c[nH]c3ccccc23)CC1,inhibition,"PRVABC59, Concentration 49.5 uM, Number of replicates 2.0, Standard deviation 0.6104232594017089 %",13%
same,inhibition,"PRVABC59, Concentration 99.01 uM, Number of replicates 2.0, Standard deviation 0.9927585642556782 %",22.8%
same,inhibition,"PRVABC59, Concentration 198.0 uM, Number of replicates 2.0, Standard deviation 2.2070409642846154 %",34.8%
FC(F)(F)c1ccccc1C1CCN(Cc2c[nH]c3ccccc23)CC1,inhibition,"PRVABC59, Concentration 49.5 uM, Number of replicates 2.0, Standard deviation 0.039004379485921774 %",33%
same,inhibition,"PRVABC59, Concentration 99.01 uM, Number of replicates 2.0, Standard deviation 0.833177783151486 %",38.2%
same,inhibition,"PRVABC59, Concentration 198.0 uM, Number of replicates 2.0, Standard deviation 1.0547312903060968 %",41.8%
c1cc(C2CCN(Cc3c[nH]c4ccccc34)CC2)c2ccncc2c1,inhibition,"PRVABC59, Concentration 49.5 uM, Number of replicates 2.0, Standard deviation 0.9049501572428696 %",65.6%
same,inhibition,"PRVABC59, Concentration 99.01 uM, Number of replicates 2.0, Standard deviation 0.6350269036884285 %",80.3%
same,inhibition,"PRVABC59, Concentration 198.0 uM, Number of replicates 2.0, Standard deviation 0.1685064720944352 %",90%
c1ccc2c(CN3CCC(c4cscn4)CC3)c[nH]c2c1,inhibition,"PRVABC59, Concentration 49.5 uM, Number of replicates 2.0, Standard deviation 0.07712401232790286 %",65.8%
same,inhibition,"PRVABC59, Concentration 99.01 uM, Number of replicates 2.0, Standard deviation 0.031176529605690447 %",79.9%
same,inhibition,"PRVABC59, Concentration 198.0 uM, Number of replicates 2.0, Standard deviation 0.07383858119278165 %",89.2%
C#CCn1ccnc(N2CC[C@H](CO)C2)c1=O,inhibition,"PRVABC59, Concentration 49.5 uM, Number of replicates 2.0, Standard deviation 1.0450300973032534 %",12.1%
same,inhibition,"PRVABC59, Concentration 99.01 uM, Number of replicates 2.0, Standard deviation 3.6329706761941627 %",19.8%
same,inhibition,"PRVABC59, Concentration 198.0 uM, Number of replicates 2.0, Standard deviation 1.3173095282768474 %",33.5%
CCCC[C@H](NC(=O)OC(C)(C)C)C(=O)N[C@H](C(=O)NCc1ccc(C(N)=O)cc1)c1ccc(OCc2ccccc2)cc1,inhibition,"PRVABC59, Concentration 49.5 uM, Number of replicates 2.0, Standard deviation 0.2512152790248196 %",-3.29%
same,inhibition,"PRVABC59, Concentration 99.01 uM, Number of replicates 2.0, Standard deviation 1.1330320426444238 %",4.53%
same,inhibition,"PRVABC59, Concentration 198.0 uM, Number of replicates 2.0, Standard deviation 0.18969183837952716 %",69.4%
CCCC[C@@H](NC(=O)OC(C)(C)C)C(=O)N[C@@H](C(=O)NCc1ccc(CN)cc1)c1ccc(OCc2ccccc2)cc1,inhibition,"PRVABC59, Concentration 49.5 uM, Number of replicates 2.0, Standard deviation 0.1534981479270999 %",98.5%
same,inhibition,"PRVABC59, Concentration 99.01 uM, Number of replicates 2.0, Standard deviation 0.024832248793042588 %",99.6%
same,inhibition,"PRVABC59, Concentration 198.0 uM, Number of replicates 2.0, Standard deviation 0.14898809796164614 %",99%
CCn1ccnc(N2CC[C@H](c3cccnc3)C2)c1=O,inhibition,"PRVABC59, Concentration 49.5 uM, Number of replicates 2.0, Standard deviation 0.6295639977718405 %",11.1%
same,inhibition,"PRVABC59, Concentration 99.01 uM, Number of replicates 2.0, Standard deviation 0.9611868657983497 %",17.2%
same,inhibition,"PRVABC59, Concentration 198.0 uM, Number of replicates 2.0, Standard deviation 2.077820749798943 %",29.9%
O[C@@H]1CNC[C@H]1c1c[nH]c2ccccc12,inhibition,"PRVABC59, Concentration 49.5 uM, Number of replicates 2.0, Standard deviation 0.0908773719339778 %",4.36%
same,inhibition,"PRVABC59, Concentration 99.01 uM, Number of replicates 2.0, Standard deviation 0.868383551474818 %",12%
same,inhibition,"PRVABC59, Concentration 198.0 uM, Number of replicates 2.0, Standard deviation 1.0703330421004655 %",25.3%
CCn1ccnc(N2CC[C@H](C#N)C2)c1=O,inhibition,"PRVABC59, Concentration 50.0 uM, Number of replicates 1.0",9.92%
same,inhibition,"PRVABC59, Concentration 100.0 uM, Number of replicates 2.0, Standard deviation 3.4431722905816002 %",15.4%
same,inhibition,"PRVABC59, Concentration 200.0 uM, Number of replicates 3.0, Standard deviation 5.353488841443075 %",26.6%
CCn1ccnc(N2CC[C@@H](CC#N)C2)c1=O,inhibition,"PRVABC59, Concentration 49.5 uM, Number of replicates 2.0, Standard deviation 4.2825905047110036 %",7.54%
same,inhibition,"PRVABC59, Concentration 99.01 uM, Number of replicates 2.0, Standard deviation 3.0053265516656906 %",14.9%
same,inhibition,"PRVABC59, Concentration 198.0 uM, Number of replicates 2.0, Standard deviation 1.5959318913639373 %",26%
CCn1ccnc(N(C)[C@@H](CO)Cc2c[nH]c3ccccc23)c1=O,inhibition,"PRVABC59, Concentration 49.5 uM, Number of replicates 2.0, Standard deviation 1.5047267855359387 %",5.63%
same,inhibition,"PRVABC59, Concentration 99.01 uM, Number of replicates 2.0, Standard deviation 0.8040526249565179 %",13%
same,inhibition,"PRVABC59, Concentration 198.0 uM, Number of replicates 2.0, Standard deviation 1.5605190977207197 %",25.3%
C[C@@H](CO)N1CC[C@H](c2c[nH]c3ccccc23)C1,inhibition,"PRVABC59, Concentration 49.5 uM, Number of replicates 2.0, Standard deviation 2.959092091051968 %",-1.43%
same,inhibition,"PRVABC59, Concentration 99.01 uM, Number of replicates 2.0, Standard deviation 1.9403190167556676 %",0.816%
same,inhibition,"PRVABC59, Concentration 198.0 uM, Number of replicates 2.0, Standard deviation 2.4285693519175138 %",5.47%
C[C@@H](Cc1c[nH]c2ccccc12)N1CC[C@H](c2c[nH]c3ccccc23)C1,inhibition,"PRVABC59, Concentration 49.5 uM, Number of replicates 2.0, Standard deviation 2.440376707234144 %",29.4%
same,inhibition,"PRVABC59, Concentration 99.01 uM, Number of replicates 2.0, Standard deviation 1.7661943697547304 %",46%
same,inhibition,"PRVABC59, Concentration 198.0 uM, Number of replicates 2.0, Standard deviation 0.6921254310022592 %",60.4%
O[C@H]1CCCN(Cc2c[nH]c3ccccc23)C1,inhibition,"PRVABC59, Concentration 49.5 uM, Number of replicates 2.0, Standard deviation 18.69396289412785 %",21%
same,inhibition,"PRVABC59, Concentration 99.01 uM, Number of replicates 2.0, Standard deviation 0.9286103864725214 %",13.9%
same,inhibition,"PRVABC59, Concentration 198.0 uM, Number of replicates 2.0, Standard deviation 2.4132961769541357 %",24.7%
c1cnc2c(C3CCN(Cc4c[nH]c5ncccc45)CC3)c[nH]c2c1,inhibition,"PRVABC59, Concentration 49.5 uM, Number of replicates 2.0, Standard deviation 1.618110911749522 %",7.76%
same,inhibition,"PRVABC59, Concentration 99.01 uM, Number of replicates 2.0, Standard deviation 1.5506891039488269 %",16.5%
same,inhibition,"PRVABC59, Concentration 198.0 uM, Number of replicates 2.0, Standard deviation 1.1046722712184134 %",29.8%
c1ccc2c(CN3CCC(c4c[nH]c5cccnc45)CC3)c[nH]c2c1,inhibition,"PRVABC59, Concentration 49.5 uM, Number of replicates 2.0, Standard deviation 1.80837898184189 %",63.8%
same,inhibition,"PRVABC59, Concentration 99.01 uM, Number of replicates 2.0, Standard deviation 1.3316731742493602 %",74.9%
same,inhibition,"PRVABC59, Concentration 198.0 uM, Number of replicates 2.0, Standard deviation 0.976733320927472 %",81.5%
c1ccc2c(CN3CCC(c4c[nH]c5ncccc45)CC3)c[nH]c2c1,inhibition,"PRVABC59, Concentration 49.5 uM, Number of replicates 2.0, Standard deviation 1.5803867849339672 %",58.2%
same,inhibition,"PRVABC59, Concentration 99.01 uM, Number of replicates 2.0, Standard deviation 1.538935865185685 %",72.5%
same,inhibition,"PRVABC59, Concentration 198.0 uM, Number of replicates 2.0, Standard deviation 1.43011742277759 %",82.3%
O[C@@H]1CN(Cc2c[nH]c3ccccc23)CC[C@@H]1c1ccccc1,inhibition,"PRVABC59, Concentration 49.5 uM, Number of replicates 2.0, Standard deviation 0.3811882362248968 %",52.4%
same,inhibition,"PRVABC59, Concentration 99.01 uM, Number of replicates 2.0, Standard deviation 0.3137721603955992 %",68%
same,inhibition,"PRVABC59, Concentration 198.0 uM, Number of replicates 2.0, Standard deviation 0.1218792449994391 %",78.3%
c1cc(CN2CCC(c3c[nH]c4ncccc34)CC2)c2[nH]ccc2c1,inhibition,"PRVABC59, Concentration 49.5 uM, Number of replicates 2.0, Standard deviation 0.810920201040277 %",22.9%
same,inhibition,"PRVABC59, Concentration 99.01 uM, Number of replicates 2.0, Standard deviation 0.8653267248460199 %",30.1%
same,inhibition,"PRVABC59, Concentration 198.0 uM, Number of replicates 2.0, Standard deviation 1.207313671508752 %",32%
